Laboratory results published in PubChem BioAssay (Tox21).
Where “and” joins values, the source holds several entries; their conditions need not be identical. Equal entries are not always repeated. Inconclusive results are not listed. Calls of active or inactive are those of the source. Calls follow the shape of the dose curve; as a rule, active = well fitted curve in the direction sought with a large enough effect in the repeat runs; inconclusive = weak or mixed curves; inactive = no such curve, though single readings can be large; an effect the other way counts as inactive or inconclusive.

Columns and labels:
[1] = A CellTox Green Cytotoxicity Assay to monitor cytotoxicity in HEK293 cells - 40 hour (AID 1224871); also: nearly all actives have a fitted effect of over 45% in size; also: potency is read from the fitted curve at half-maximal effect
Outline: (§1)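 Each value comes from one timepoint of a single continuous run in which HEK293 cells with CellTox Green were exposed to compound for up to 40 h at 37 C, dye fluorescence rising with cell death.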

[2] = qHTS RealTime-Glo MT Cell Viability Assay in HepG2 cells - 8 hour (AID 1224873); also: nearly all actives have a fitted effect of over 55% in size; also: potency is read from the fitted curve at half-maximal effect
Outline: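 Real-time viability: cells seeded at 600 per well together with NanoLuc and cell-permeant prosubstrate, compounds added after 5 h incubation. Luminescence tracked at 0, 8, 16, 24, 32 and 40 h of exposure.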

[3] = qHTS RealTime-Glo MT Cell Viability Assay in HEK293 cells - 40 hour (AID 1224874); conditions: RealTime-Glo luminescence; max response: stronger effect = lower value; also: nearly all actives have a fitted effect of over 50% in size; also: potency is read from the fitted curve at half-maximal effect
Outline: (§2)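 qHTS format; HEK293 cells with NanoLuc/prosubstrate reagent, 37 C/5% CO2 for 5 h pre-dosing; compounds 23 nL in DMSO; luminescence at each time point reflects viable cells.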

[4] = A CellTox Green Cytotoxicity Assay to monitor cytotoxicity in HEK293 cells - 24 hour (AID 1224875); also: nearly all actives have a fitted effect of over 45% in size; also: potency is read from the fitted curve at half-maximal effect
Outline: as §1

[5] = A CellTox Green Cytotoxicity Assay to monitor cytotoxicity in HepG2 cells - 16 hour (AID 1224876); also: nearly all actives have a fitted effect of over 45% in size; also: potency is read from the fitted curve at half-maximal effect
Outline: (§3)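 Continuous culture of HepG2 cells with a membrane-impermeant DNA dye; rising fluorescence marks dead cells. Compound exposure lasted up to 40 h at 37 C, with reads every 8 h from 0 h.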

[6] = qHTS RealTime-Glo MT Cell Viability Assay in HepG2 cells - 32 hour (AID 1224877); also: nearly all actives have a fitted effect of over 55% in size; also: potency is read from the fitted curve at half-maximal effect
Outline: (§4)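 HepG2 suspension premixed with RealTime-Glo reagents is plated at 600 cells per well and left 5 h at 37 C/5% CO2. Compounds in DMSO then go in, and bioluminescence reflecting viable cell number is recorded over 40 h.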

[7] = A CellTox Green Cytotoxicity Assay to monitor cytotoxicity in HepG2 cells - 24 hour (AID 1224878); also: nearly all actives have a fitted effect of over 45% in size; also: potency is read from the fitted curve at half-maximal effect
Outline: as §3

[8] = A CellTox Green Cytotoxicity Assay to monitor cytotoxicity in HepG2 cells - 40 hour (AID 1224879); also: nearly all actives have a fitted effect of over 40% in size; also: potency is read from the fitted curve at half-maximal effect
Outline: as §3

[9] = qHTS RealTime-Glo MT Cell Viability Assay in HEK293 cells - 0 hour (AID 1224880)
Outline: as §2

[10] = A CellTox Green Cytotoxicity Assay to monitor cytotoxicity in HEK293 cells - 32 hour (AID 1224881); also: nearly all actives have a fitted effect of over 40% in size; also: potency is read from the fitted curve at half-maximal effect
Outline: as §1

[11] = A CellTox Green Cytotoxicity Assay to monitor cytotoxicity in HepG2 cells - 0 hour (AID 1224882); also: nearly all actives have a fitted effect of over 35% in size; also: potency is read from the fitted curve at half-maximal effect
Outline: as §3

[12] = A CellTox Green Cytotoxicity Assay to monitor cytotoxicity in HepG2 cells - 32 hour (AID 1224883); also: nearly all actives have a fitted effect of over 50% in size; also: potency is read from the fitted curve at half-maximal effect
Outline: as §3

[13] = A CellTox Green Cytotoxicity Assay to monitor cytotoxicity in HEK293 cells - 8 hour (AID 1224884); also: nearly all actives have a fitted effect of over 35% in size; also: potency is read from the fitted curve at half-maximal effect
Outline: as §1

[14] = qHTS RealTime-Glo MT Cell Viability Assay in HepG2 cells - 16 hour (AID 1224885); also: nearly all actives have a fitted effect of over 50% in size
Outline: as §4

[15] = qHTS RealTime-Glo MT Cell Viability Assay in HEK293 cells - 24 hour (AID 1224886); also: nearly all actives have a fitted effect of over 50% in size; also: potency is read from the fitted curve at half-maximal effect
Outline: (§5)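 Reads taken at 0, 8, 16, 24, 32 and 40 h from the same wells. HEK293 cells (600/well) carried RealTime-Glo reagents from seeding, with compound added after a 5 h settle at 37 C.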

[16] = A CellTox Green Cytotoxicity Assay to monitor cytotoxicity in HEK293 cells - 16 hour (AID 1224888); also: nearly all actives have a fitted effect of over 35% in size; also: potency is read from the fitted curve at half-maximal effect
Outline: as §1

[17] = qHTS RealTime-Glo MT Cell Viability Assay in HepG2 cells - 0 hour (AID 1224889); also: nearly all actives have a fitted effect of over 50% in size; also: potency is read from the fitted curve at half-maximal effect
Outline: as §4

[18] = A CellTox Green Cytotoxicity Assay to monitor cytotoxicity in HepG2 cells - 8 hour (AID 1224890); also: nearly all actives have a fitted effect of over 45% in size; also: potency is read from the fitted curve at half-maximal effect
Outline: as §3

[19] = qHTS RealTime-Glo MT Cell Viability Assay in HEK293 cells - 16 hour (AID 1224872); also: nearly all actives have a fitted effect of over 50% in size; also: potency is read from the fitted curve at half-maximal effect
Outline: as §5

[20] = qHTS RealTime-Glo MT Cell Viability Assay in HEK293 cells - 8 hour (AID 1224887); also: nearly all actives have a fitted effect of over 50% in size; also: potency is read from the fitted curve at half-maximal effect
Outline: as §2
% is scaled to controls: 0 for no effect and ±100 for the full control effect.

CC(C)N(C(=O)SC/C(Cl)=C/Cl)C(C)C
inactive: Potency [2] | max response [3] -22.2% | Potency [4] | Potency [5] | Potency [6] | Potency [7] | Potency [8] | Potency [9] | Potency [11] | Potency [12] | Potency [13] | Potency [14] | Potency [15] | Potency [16] | Potency [17] | Potency [18]
active: Potency [1] 43.9 µM | Potency [10] 39.2 µM

CCn1cc[n+](C)c1 (tested in a mixture with another compound)
inactive: Potency [1] | Potency [19] | Potency [4] | Potency [5] | Potency [6] | Potency [7] | Potency [9] | Potency [10] | Potency [11] | Potency [12] | Potency [13] | Potency [14] | Potency [15] | Potency [20] | Potency [16] | Potency [17] | Potency [18]

Cc1ccccc1OP(=O)(Oc1ccccc1C)Oc1ccccc1C
inactive: Potency [1] | Potency [19] | Potency [4] | Potency [5] | Potency [7] | Potency [9] | Potency [10] | Potency [11] | Potency [12] | Potency [13] | Potency [14] | Potency [16] | Potency [17] | Potency [18]

N#CC(C#N)=NNc1cccc(Cl)c1
inactive: Potency [2] | Potency [4] | Potency [10] | Potency [11] | Potency [13] | Potency [20] | Potency [16] | Potency [18]
active: Potency [1] 49 µM | Potency [3] 5.49 µM | Potency [6] 21.9 µM | Potency [7] 24.5 µM | Potency [8] 12.3 µM | Potency [12] 13.8 µM | Potency [17] 24.5 µM

CC(=O)O.CC(=O)O.CC(=O)O.CC(=O)O.CC(=O)O.CC(=O)O.CC(=O)O.O.O.[Cr].[Cr].[Cr]
inactive: Potency [1] | Potency [19] | Potency [4] | Potency [5] | Potency [7] | Potency [8] | Potency [9] | Potency [10] | Potency [11] | Potency [12] | Potency [13] | Potency [14] | Potency [20] | Potency [16] | Potency [17] | Potency [18]

O=C(N[C@@H]1N=C(c2ccccc2F)c2cccc3c2N(CC3)C1=O)c1cc2ccccc2[nH]1
active: Potency [1] 6.01 µM | Potency [4] 5.35 µM | Potency [5] 21.3 µM | Potency [7] 21.3 µM | Potency [10] 6.01 µM | Potency [11] 26.8 µM | Potency [12] 19 µM | Potency [13] 9.52 µM | Potency [16] 5.35 µM | Potency [18] 21.3 µM
inactive: Potency [19] | max response [3] -2.71% | Potency [9] | Potency [20] | Potency [17]

c1ccc(N=NNc2ccccc2)cc1
active: Potency [1] 45.2 µM and 43.6 µM | Potency [4] 50.7 µM | Potency [8] 49 µM | Potency [10] 50.7 µM and 43.6 µM | Potency [20] 50.7 µM
inactive: Potency [19] | max response [3] -3.75% | Potency [6] | Potency [9] | Potency [11] | Potency [15] | Potency [16] | Potency [17]

O=C1C[C@@H]2OCC=C3CN4CC[C@]56c7ccccc7N1[C@H]5[C@H]2[C@H]3C[C@H]46
inactive: Potency [1] | Potency [2] | Potency [4] | Potency [5] | Potency [6] | Potency [7] | Potency [9] | Potency [10] | Potency [11] | Potency [12] | Potency [14] | Potency [16] | Potency [17] | Potency [18]

CC(C)c1c(CN(C)C(C)Cc2ccccc2)n(C)n(-c2ccccc2)c1=O (configuration not stated)
inactive: Potency [1] | Potency [2] | Potency [4] | Potency [5] | Potency [6] | Potency [7] | Potency [8] | Potency [9] | Potency [10] | Potency [11] | Potency [12] | Potency [13] | Potency [14] | Potency [16] | Potency [18]

Cc1c([N+](=O)[O-])cc2c(c1[N+](=O)[O-])C(C)(C)CC2(C)C
inactive: Potency [19] | Potency [2] | max response [3] -1.57% | Potency [4] | Potency [5] | Potency [6] | Potency [7] | Potency [8] | Potency [11] | Potency [12] | Potency [14] | Potency [15] | Potency [20] | Potency [17] | Potency [18]

COC(=O)c1cc(Oc2ccc(Cl)cc2Cl)ccc1[N+](=O)[O-]
inactive: Potency [1] | Potency [2] | Potency [4] | Potency [5] | Potency [6] | Potency [7] | Potency [8] | Potency [9] | Potency [10] | Potency [11] | Potency [12] | Potency [13] | Potency [14] | Potency [16] | Potency [17] | Potency [18]

O.O.O.O=C([O-])[C@H]([O-])[C@@H]([O-])C(=O)[O-].O=C([O-])[C@H]([O-])[C@@H]([O-])C(=O)[O-].[K+].[K+].[Sb+3].[Sb+3]
inactive: Potency [4] | Potency [5] | Potency [7] | Potency [10] | Potency [11] | Potency [20] | Potency [16] | Potency [17] | Potency [18]

FC(F)C(F)(F)OCC(Cn1cncn1)c1ccc(Cl)cc1Cl (configuration not stated)
active: Potency [19] 24.4 µM | Potency [2] 54.6 µM | Potency [3] 21.7 µM | Potency [7] 48.7 µM | Potency [8] 48.7 µM | Potency [12] 48.7 µM | Potency [15] 21.7 µM
inactive: Potency [4] | Potency [9] | Potency [11] | Potency [16] | Potency [17]

Oc1cc(Cl)cc(Cl)c1
active: Potency [10] 49.5 µM
inactive: Potency [5] | Potency [6] | Potency [7] | Potency [11] | Potency [12] | Potency [14] | Potency [17] | Potency [18]

Cc1cc(C2CC2)nc(Nc2ccccc2)n1
inactive: Potency [4] | Potency [9] | Potency [10] | Potency [11] | Potency [13] | Potency [16] | Potency [17]
active: Potency [19] 21.9 µM | Potency [20] 21.9 µM

CC(C)(C)c1ccc(OP(=O)(Oc2ccccc2)Oc2ccccc2)cc1
inactive: Potency [1] | Potency [4] | Potency [5] | Potency [6] | Potency [7] | Potency [8] | Potency [9] | Potency [10] | Potency [11] | Potency [12] | Potency [13] | Potency [14] | Potency [16] | Potency [17] | Potency [18]
